Measurements from PubChem BioAssay AID624351 (Southern Research Specialized Biocontainment Screening …, 2012).
In all, about 2,400 compounds went through this assay and about 1,400 (58%) were called active.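 How the source made its calls: active means inhibition of 30% or more at any tested dose; inconclusive means primary hits over the limit that were never retested; inactive means the rest.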 The set was probably picked from earlier hits. This is one part of the list.

Assay: ADP Hunter readout inhibition without MgcRacGAP – biochemical, coupled enzyme counter-screen, artefact control for MgcRacGAP inhibitor project, dose response (AID 624351);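 further: signal is the ADP detection kit reading of free GDP without any GAP enzyme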;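 on inhibition: 0% = median positive control wells and 100% = median negative control wells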
Conditions: fluorescence, no MgcRacGAP; series mostly up to 80 µM; inhibition: at the top concentration

SMILES	inhibition	IC50
COc1ccc(-c2nc(-c3ccc(O)cc3O)cs2)cc1OC		55.4 µM (active)
O=C(Nc1ccc(O)cc1)c1cc2n(n1)C(C(F)(F)F)CC(c1ccco1)N2 (centres undefined)		28.7 µM (active)
COc1cc(/C=N/n2c(C3CCCCC3)n[nH]c2=S)ccc1O		51.8 µM (active)
CN(C)c1ccc(/C=C2/NC(=O)NC2=O)cc1		52.8 µM (active)
Cc1cnc(NC(=O)C(C)N2CCN(C)CC2)s1 (centres undefined)	24.8% (inactive)	
COc1ccccc1Nc1ccc2c(O)cc(S(=O)(=O)O)cc2c1	10.1% (inactive)	
Cc1ccc(Nc2c(-c3ccco3)nc3ccccn23)cc1	17.8% (inactive)	
Cc1ccc(S(=O)(=O)N2CCCCC2)cc1NC(=O)CNCc1ccco1	18.3% (inactive)	
Nc1ccc(N2CCN(C(=O)c3cccs3)CC2)cc1		22.1 µM (active)
Nc1ccc(Cn2ccc3c4c(N)nc(N)nc4ccc32)cc1	3.98% (inactive)	
COc1cc(-c2cc(-c3ccc(F)cc3)nc(N)c2C#N)ccc1O	-0.39% (inactive)	
Clc1nssc1=Nc1ccc(Br)cc1	15.1% (inactive)	
COC(=O)c1[nH]c2cc(OC)c(OC)cc2c1NC(=O)Oc1ccccc1		19.5 µM (active)
COc1cc(/C=N/N2CCN(c3ccccc3OC)CC2)ccc1O		36.5 µM (active)
COc1cccc(CNc2ccc(N3CCCCC3)cc2)c1OC		4.01 µM (active)
O=C1/C(=C\c2ccco2)CCC/C1=C\c1ccco1	-14% (inactive)	
CC(=O)N1CCN(CC(O)COc2ccc(Br)cc2)CC1 (centres undefined)	15.8% (inactive)	
Cc1cccc(N2C(=O)/C(=C\c3ccc(C(=O)O)cc3)c3ccccc3C2=O)c1	2.03% (inactive)	
COc1cc(/C=N/NC(=O)CCc2ccccc2)ccc1O		29.9 µM (active)
COc1ccc(CN2CCN(Cc3c[nH]c4ccccc34)CC2)c(OC)c1	21.2% (inactive)	
O=C(/C=C\c1ccco1)c1ccc(NC(=O)c2ccco2)cc1	-1.43% (inactive)	
O=C(CNCc1ccco1)Nc1cccc(S(=O)(=O)N2CCCCC2)c1	15.6% (inactive)	

SMILES	inhibition	IC50
CCc1ccc(O)c(N=Cc2cccc(C)c2O)c1		50.5 µM (active)
Oc1ccc(N=Nc2ccccc2)cc1		78.2 µM (active)
Cc1ccc(C)n1/N=C1/NC(=O)CS1	-5.01% [at 10 µM] (inactive)	
Nc1ccc(C(=O)c2ccc3c(c2)OCCO3)cc1N		24.2 µM (active)
C/C(=N\NC(=O)c1ccc(O)cc1)c1ccc2c(c1)Nc1ccccc1S2		41.1 µM (active)
CC(NCc1cccc(S(=O)(=O)N(C)C)c1)c1ccc(F)cc1 (centres undefined)	17.1% (inactive)	
CC1CC(C)(C)N(C(=O)CN2CCN(C)CC2)c2ccccc21 (centres undefined)	23.8% (inactive)	
CCN(CC)c1ccc(NC(=O)CN2C(=O)NC3(CCc4ccccc43)C2=O)cc1 (centres undefined)		83.2 µM (active)
N/N=C(\Cc1cscn1)c1ccc(O)cc1O		67.8 µM (active)
Oc1ccc(/C=N/Nc2nccnc2Cl)cc1		21.1 µM (active)
COc1cccc(NS(=O)(=O)c2ccc3c(c2)C2C=CCC2C(c2ccc(C(=O)O)cc2)N3)c1 (centres undefined)	-25% (inactive)	
C(=N\Nc1nc2ccccc2[nH]1)/c1c[nH]c2ccccc12		37.6 µM (active)
O=C(Cn1sc2ccccc2c1=O)Nc1ccccc1	-1.87% (inactive)	
CCOc1cc(-c2cc(-c3ccccc3)nc(N)c2C#N)ccc1O	17.7% (inactive)	
CCCN1C(=O)S/C(=C/c2ccc(N3CCOCC3)o2)C1=O	28.1% (inactive)	
CCOC(=O)c1c(C)[nH]c(C(=O)CN2CCN(CC)CC2)c1C	23.7% (inactive)	
COc1ccc(-n2cccc2/C=C/[N+](=O)[O-])cc1	-5.41% (inactive)	
Cc1ccc(CNc2ccc(N3CCOCC3)cc2)s1		11.7 µM (active)
O=C1C=CC(=Nc2ccc3c(c2)Cc2ccccc2-3)O1	25.6% (inactive)	
CSc1nc(/C=C2\C=Nc3ccccc32)c(O)n1C		45.4 µM (active)
COc1ccc(Br)cc1CN1CCN(C(=O)c2ccc(F)cc2)CC1	20.3% (inactive)	
COc1cc(/C=C2\SC(=S)N(NC(=O)c3ccc(O)cc3)C2=O)ccc1O		79.5 µM (active)

SMILES	inhibition	IC50
COCCCNCCCCOc1c(Cl)cc(C)cc1Br	18.9% (inactive)	
Cc1cc(C)cc(-n2c3nc4ccccc4nc3c3c(=O)n(Cc4ccco4)cnc32)c1	-1.1% (inactive)	
CN(C)c1ccc(N=C/C=C2\N(C)c3ccccc3C2(C)C)cc1		12.4 µM (active)
CCCCN(C)C(=O)C1CCN(Cc2ccc(OCc3ccccc3)cc2)CC1	18.4% (inactive)	
O=C(O)CCCn1c(=S)[nH]c2c(sc3ccc([N+](=O)[O-])cc32)c1=O		30.5 µM (active)
CCn1c(/C=C/c2ccc(O)cc2)nc2ccccc2c1=O		44.8 µM (active)
Cc1c(N=Nc2ccc(O)cc2)c(=O)n(-c2ccccc2)n1C		19.5 µM (active)
COc1cccc(Nc2nc(-c3ccc(O)cc3)cs2)c1		63.7 µM (active)
Oc1ccc(/C=N/NC(=S)NCCN2CCOCC2)c(O)c1		20.9 µM (active)
Fc1ccc(CN2CCN(C(c3ccccc3)c3ccccc3)CC2)cc1	13.6% (inactive)	
COc1cc(/C=N/NC(=O)c2ccc(=O)[nH]n2)ccc1O		26.3 µM (active)
CC(C)(C)N(Cc1ccc2c(c1)OCO2)C(=O)/C=C\S(=O)c1ccccc1 (centres undefined)	1.78% (inactive)	
O=C(/C(=C/c1cccnc1)n1ccnc1)c1ccc(Cl)cc1Cl	3.8% (inactive)	
Cc1cc(C)c(C#N)c(SCS(=O)Cc2ccc(Cl)cc2)n1 (centres undefined)	2.15% (inactive)	
COC(=O)/C(=C/Nc1ccc(O)cc1)[N+](=O)[O-]		23.9 µM (active)
Cc1c(Cl)cccc1NC(=S)Nc1ccc2[nH]c(=O)[nH]c2c1	26.1% (inactive)	
O=C1NC2c3c(I)sc(I)c3C(=O)C2O1 (centres undefined)	-1.56% (inactive)	
Nc1cccc2c(O)cc(S(=O)(=O)O)cc12	15.9% (inactive)	
CCOc1ccc(CN2CCN(Cc3c[nH]c4ccccc34)CC2)cc1	26.6% (inactive)	
O=C(Nc1ccc(O)cc1)c1ccc(C(=O)c2ccccc2)o1		26.1 µM (active)
